# Measurements taken from the supplement of paper PMC3334620.
# In all, about 33,000 sequences were measured (“E-score (-0.5 to 0.5)”: median about -0.04, highest 2% from about 0.36 on). Only a selection was taken, and the highest values are over-represented in it overall.
# Biological target: T1, Hmlalpha2 (UniProt P0CY09)
# T1 sequence: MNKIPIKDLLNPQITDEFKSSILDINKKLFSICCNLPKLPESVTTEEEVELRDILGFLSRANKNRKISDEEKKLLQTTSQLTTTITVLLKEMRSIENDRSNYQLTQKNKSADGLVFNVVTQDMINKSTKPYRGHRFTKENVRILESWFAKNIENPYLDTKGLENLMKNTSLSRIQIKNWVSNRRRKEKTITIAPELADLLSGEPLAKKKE
# Assay: PBM E-score (8-mer binding enrichment) (E-score (-0.5 to 0.5)); higher = stronger / more preferred TF binding
# Settings: protein concentration: 200 nM; construct: GST-full length
# How it was run: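 E-scores (a modified Wilcoxon-Mann-Whitney statistic) were assigned by the Universal PBM Analysis Suite to every ungapped eight-base word pooled with its reverse complement. The input came from universal all-10-mer Agilent arrays made double-stranded by primer extension and probed with GST-tagged yeast transcription factors at about 100-200 nM. Fluorescent anti-GST detected bound protein, and masliner normalised the scans.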
row,Sequence,PBM E-score
1,ATAACATG,0.452
2,ACGTAGAG,0.224
3,CTATGTTC,0.252
4,TGTGTTAA,0.471
5,AATATACA,0.34
6,GGTTAACC,-0.142
7,AATCAACG,0.202
8,GTAACACA,0.324
9,CGCTAAAC,0.0834
10,ACATATGC,0.123
11,ACTTCTTC,0.0141
12,AGTAAAAA,0.196
13,GGGCCAAA,-0.124
14,AAACATAG,0.291
15,AGCCATCG,-0.171
16,AAGGAGCT,-0.163
17,AGGATATG,-0.0728
18,GCATGTAC,0.408
19,CGGGGAGA,-0.256
20,AATGTATA,0.315
21,CATTTACC,0.144
22,CGCCACAG,-0.0887
23,GCTTTACC,0.21
24,CCTTTACA,0.448
25,TCTTAAAA,-0.0174
26,AGGTACAA,0.21

row,Sequence,PBM E-score
1,ACACACAG,0.364
2,GCTAACAA,0.164
3,AAACATGC,0.37
4,ATTGATGG,0.08
5,AATTACCC,-0.0352
6,GGCTTGAC,-0.093
7,AACACGGA,0.374
8,TAACATAA,0.422
9,GCCGCGGC,-0.242
10,CTGATACC,-0.15
11,ATACATGC,0.427
12,TGAATACA,0.397
13,GTGGCTGA,-0.248
14,ACCCTAAT,-0.101
15,GTTATAGA,0.368
16,AGTCGGGG,-0.191
17,AATGTTAG,0.185
18,CGTATCCA,-0.0445
19,GACAGGCC,-0.143
20,CTCTGCCC,-0.109
21,ATATTCTA,0.169
22,GATCAACA,0.341
23,ACACAACT,0.317
24,TCTGTACA,0.258
25,CGGTGCGA,-0.141
26,CTGTAGAA,0.161

row,Sequence,PBM E-score
1,AAGCTACA,0.158
2,GATTACTA,0.213
3,GCCCCTCC,-0.277
4,TACTCTCA,0.103
5,CCGTTTAG,-0.0825
6,CATGTTTA,0.437
7,CTGGATCC,-0.25
8,ACATGTAG,0.459
9,CCACACGG,-0.0191
10,CCGGGGAG,-0.241
11,CCAAAAGG,-0.136
12,GCTCTCCC,-0.266
13,AGATTTAT,0.0596
14,TCTTGTCA,0.219
15,CTTGTAAC,0.36
16,TAGTGTAA,0.323
17,ATCACTGG,-0.0104
18,AAGACACG,0.373
19,ATGTATTC,0.443
20,ACACGCAC,0.382
21,GGCGTAAA,0.217
22,GTGTTAAA,0.462
23,ATACATCA,0.334
24,CCTGTTAG,0.0951
25,TCATTCCA,-0.147
26,GATGTGCA,-0.091

row,Sequence,PBM E-score
1,AACATAAT,0.287
2,AGCGTGTC,0.317
3,GGGTAATA,0.193
4,CCGGCTGC,0.0149
5,CTAACACA,0.376
6,CCGTTGTC,0.0589
7,AGGAAAAA,0.00347
8,AGCATTGC,0.0222
9,GACTCTGC,-0.314
10,GCCATGTA,0.457
11,AACATGAT,0.439
12,TTGTACAA,0.442
13,AGACACAA,0.172
14,ACATGCAA,0.398
15,AGATTTGC,-0.0168
16,AGGGGAGC,-0.33
17,ACAATACA,0.326
18,TTGTCAAA,0.262
19,AGTCAACA,0.269
20,GTTTAATA,0.218
21,CTTGACTC,-0.216
22,TACGTTAA,0.325
23,CACAGATC,-0.0314
24,ACTTACAA,0.29
25,AAAGAGCT,-0.0941
26,AAAGCACA,0.123

row,Sequence,PBM E-score
1,CTGTTATC,-0.00298
2,CTAGCAAG,-0.133
3,TGGTGACA,0.087
4,ATTACGTA,0.431
5,AACATGCC,0.388
6,ACCACGCT,-0.134
7,GCGCCAAC,-0.0446
8,GTGTTGAA,0.398
9,ATCACACC,-0.0635
10,GGATGTAA,0.397
11,CCTGTAAG,-0.00273
12,CATGTGAA,0.318
13,CCAGTAGG,-0.239
14,AAACGCTC,-0.144
15,CAAACACA,0.334
16,GCCATGGA,-0.178
17,CATGTTGA,0.477
18,AACATGTT,0.46
19,GAATGTTA,0.287
20,ACCCTAAA,-0.212
21,CACACGTC,0.166
22,AATACGTA,0.317
